For assay [1], the target named is Cell division control protein 42 homolog (Homo sapiens) (UniProt P60953). As to the kind of experiment: activated mutant Cdc42 GTP-binding inhibitors, dose response, biochemical, multiplex bead flow cytometry, Bodipy-FL-GTP (AID 1333;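 active means fitted half-maximal concentration within the tested dose range, moderate curve steepness, a statistically real signal drop, and little compound fluorescence or tag-binding interference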).
Assay [2] shares this target. As to the kind of experiment: wildtype Cdc42 GTP-binding inhibitors, dose response, biochemical, multiplex bead flow cytometry, Bodipy-FL-GTP (AID 1334;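 active means fitted half-maximal concentration within the tested range, moderate curve steepness, significant signal drop, and little compound fluorescence or bead-linkage interference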). Particulars: bead-based flow cytometry, Bodipy-FL-GTP binding to GST-Cdc42; at 100 µM (top of the series) unless noted.
Assay [3] addresses GTPase HRas (Homo sapiens) (UniProt P01112). As to the kind of experiment: inhibitors of GTP binding to wildtype Ras, dose response, biochemical, multiplex bead flow cytometry (AID 1335). The note with it: bead-based flow cytometry, Bodipy-GTP binding to GST-Ras; at 100 µM (top of the series) unless noted.
Assay [4] deals with Ras-related protein Rab-7a (dog), GTP binding. Kind of assay: Rab7 GTP binding inhibitors, potency, dose response, biochemical, wildtype, multiplex bead flow cytometry (AID 1336; call rule not given here).
For assay [5], the target named is Ras-related C3 botulinum toxin substrate 1 (Homo sapiens) (UniProt P63000). As to the kind of experiment: wildtype Rac1 GTP binding inhibitors, dose response, biochemical, multiplex bead flow cytometry (AID 1340;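 active means dose curve with midpoint inside tested range, moderate steepness, plateau gap beyond fit error, low compound glow and bead-link interference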). The note with it: GST-Rac1 beads, Bodipy-FL-GTP binding; at 100 µM (top of the series) unless noted.
Assay [6] deals with GTPase HRas (Homo sapiens) (UniProt P01112). Kind of assay: activated Ras mutant GTP binding inhibitors, dose response, biochemical, multiplex bead flow cytometry (AID 1341;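 active means dose-response curve with midpoint inside the tested range, moderate steepness, significant amplitude and little compound fluorescence or bead-attachment interference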;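 further: GST-tagged constitutively activated Ras mutant immobilized on beads and multiplexed with other GTPases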).
Chain of GTPase HRas (Homo sapiens) (P01112 whole entry, looked up): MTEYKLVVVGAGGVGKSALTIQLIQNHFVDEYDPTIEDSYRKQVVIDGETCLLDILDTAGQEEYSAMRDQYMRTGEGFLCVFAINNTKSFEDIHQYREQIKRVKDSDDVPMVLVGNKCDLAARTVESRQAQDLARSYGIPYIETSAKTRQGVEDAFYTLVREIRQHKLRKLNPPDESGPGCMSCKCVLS

Each structure is given as a SMILES string. For part of these data: Entries with a potency or affinity are not part of this list. Calls of active or inactive are those of the source.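 How the source made its calls, unless noted: active means fitted half-maximal concentration within 10 nM to 100 µM, steepness 0.5 to 2, significant signal drop, low assay interference; inactive means the rest.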

Chain of Cell division control protein 42 homolog (Homo sapiens) (P60953 whole entry, looked up): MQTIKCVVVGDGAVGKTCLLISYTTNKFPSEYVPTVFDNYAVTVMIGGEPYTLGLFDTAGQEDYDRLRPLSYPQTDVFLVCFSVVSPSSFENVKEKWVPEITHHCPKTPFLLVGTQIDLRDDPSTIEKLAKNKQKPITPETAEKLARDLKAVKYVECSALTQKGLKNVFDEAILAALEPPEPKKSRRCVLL

As for `Cn1c(N/N=C/c2ccccc2)nc2sc3c(c2c1=O)CCC3`, the result in assay [1], in assay [4] and in assay [6] was inactive. The fluorescence, percent of control (lower = inhibition) in assay [2] came out at 71.9%. The same molecule came in with a GTP binding, percent of control in assay [3] of 117%. The molecule further yielded a GTP binding signal, raw median fluorescence (lower = inhibition) (MCF (arbitrary fluorescence units)) in assay [5] of 123.
Take `CC(C)(C)c1ccc(OCCn2cc(C(=O)O)c3ccccc32)cc1`: the molecule was called inactive in assay [1], in assay [4] and in assay [6]. The molecule further displayed a fluorescence, percent of control (lower = inhibition) in assay [2] of 57.9%. For the same molecule, in assay [3], the GTP binding, percent of control turned out to be 82.9%. Also, the GTP binding signal, raw median fluorescence (lower = inhibition) (MCF (arbitrary fluorescence units)) in assay [5] came out at 30.4.
Consider `c1ccc2[nH]c3cc4ncnc4cc3nc2c1`, for which the call in assay [1], in assay [4] and in assay [6] was inactive. This molecule had a fluorescence, percent of control (lower = inhibition) in assay [2] of 31.7%. This molecule came in with a GTP binding, percent of control in assay [3] of 70.1%. This molecule gave a GTP binding signal, raw median fluorescence (lower = inhibition) (MCF (arbitrary fluorescence units)) in assay [5] of 189.
`CC(C)(C)C#CC(=O)c1ccc([N+](=O)[O-])cc1`: the call in assay [1], in assay [4] and in assay [6] was inactive. In assay [2], the fluorescence, percent of control (lower = inhibition) was 37.9%. For the same molecule, the GTP binding, percent of control in assay [3] was 196%. This molecule also came in with a GTP binding signal, raw median fluorescence (lower = inhibition) (MCF (arbitrary fluorescence units)) in assay [5] of 49.6.
`Cc1nc2c(-c3ccc(Cl)cc3)c(C)[nH]n2c(=O)c1Cc1ccccc1`: the outcome in assay [1], in assay [4] and in assay [6] was inactive. Also, the fluorescence, percent of control (lower = inhibition) in assay [2] was determined as 34.5%. The same molecule displayed a GTP binding, percent of control in assay [3] of 75.9%. The GTP binding signal, raw median fluorescence (lower = inhibition) (MCF (arbitrary fluorescence units)) in assay [5] came to 158.
With `CCN(CC)S(=O)(=O)c1cc([N+](=O)[O-])ccc1N=Nc1c(O)[nH]c2ccccc12`, the molecule was classed as inactive in assay [1], in assay [4] and in assay [6]. The fluorescence, percent of control (lower = inhibition) in assay [2] amounted to 82.9%. Moreover, the GTP binding, percent of control in assay [3] was 87.4%. The GTP binding signal, raw median fluorescence (lower = inhibition) (MCF (arbitrary fluorescence units)) in assay [5] is 351.
On to `COc1ccc(-c2csc(C3=C(O)CN(C(C)C)C3=N)n2)cc1OC`, for which the call in assay [1], in assay [4] and in assay [6] was inactive. Moreover, the fluorescence, percent of control (lower = inhibition) in assay [2] was found to be 31.9%. Moreover, in assay [3], the GTP binding, percent of control was 73.2%. In assay [5], this molecule yielded a GTP binding signal, raw median fluorescence (lower = inhibition) (MCF (arbitrary fluorescence units)) of 181.
Take `CCCN(CC1CC1)C(=S)Nc1ccc(Oc2ccccc2)cc1`: the outcome in assay [1], in assay [4] and in assay [6] was inactive. The molecule also yielded a fluorescence, percent of control (lower = inhibition) in assay [2] of 26.1%. In assay [3], this molecule registered a GTP binding, percent of control of 81.4%. The GTP binding signal, raw median fluorescence (lower = inhibition) (MCF (arbitrary fluorescence units)) in assay [5] stood at 258.
Take `O=C(Nc1sc2c(c1C(=O)O)CCCCC2)c1ccccc1`: the result in assay [1], in assay [4] and in assay [6] was inactive. The fluorescence, percent of control (lower = inhibition) in assay [2] worked out at 29.3%. The molecule further showed a GTP binding, percent of control in assay [3] of 74.3%. The same molecule displayed a GTP binding signal, raw median fluorescence (lower = inhibition) (MCF (arbitrary fluorescence units)) in assay [5] of 201.
`COc1ccc(-c2nnc(S/C(=C/c3ccc(Cl)cc3)C(=O)O)o2)cc1`: the outcome in assay [1], in assay [4] and in assay [6] was inactive. In addition, the fluorescence, percent of control (lower = inhibition) in assay [2] amounted to 35.8%. Besides, the GTP binding, percent of control in assay [3] amounted to 81.6%. The GTP binding signal, raw median fluorescence (lower = inhibition) (MCF (arbitrary fluorescence units)) in assay [5] was found to be 218.
Consider `Cc1nc2cccc(C)n2c(=O)c1Cl`, for which the outcome in assay [1], in assay [4] and in assay [6] was inactive. The fluorescence, percent of control (lower = inhibition) in assay [2] amounted to 38.6%. The molecule further had a GTP binding, percent of control in assay [3] of 83.8%. This molecule also gave a GTP binding signal, raw median fluorescence (lower = inhibition) (MCF (arbitrary fluorescence units)) in assay [5] of 255.
`O=C(Cn1cnc2cc([N+](=O)[O-])ccc2c1=O)NCCc1ccc(Cl)cc1`: the outcome in assay [1], in assay [4] and in assay [6] was inactive. The molecule also gave a fluorescence, percent of control (lower = inhibition) in assay [2] of 36.8%. Further, in assay [3], the GTP binding, percent of control stood at 85.2%. For the same molecule, in assay [5], the GTP binding signal, raw median fluorescence (lower = inhibition) (MCF (arbitrary fluorescence units)) stood at 244.
With `Cc1cc(N=NC(=O)c2ccccc2O)c2ccccc2c1O`, the outcome in assay [1], in assay [4] and in assay [6] was inactive. In assay [2], this molecule showed a fluorescence, percent of control (lower = inhibition) of 36.1%. In assay [3], this molecule registered a GTP binding, percent of control of 85.2%. Besides, the GTP binding signal, raw median fluorescence (lower = inhibition) (MCF (arbitrary fluorescence units)) in assay [5] is 243.
`C=CCc1ccccc1OCC(O)CN1CCN(C(=O)OCC)CC1` (stereo not given): the call in assay [1], in assay [4] and in assay [6] was inactive. Further, the fluorescence, percent of control (lower = inhibition) in assay [2] came out at 48.3%. For the same molecule, the GTP binding, percent of control in assay [3] came to 60.5%. Besides, the GTP binding signal, raw median fluorescence (lower = inhibition) (MCF (arbitrary fluorescence units)) in assay [5] was 194.
On to `CCCC(=O)c1ccc(N2CCOCC2)c(F)c1`, for which the result in assay [1], in assay [4] and in assay [6] was inactive. In assay [2], this molecule returned a fluorescence, percent of control (lower = inhibition) of 48.4%. In assay [3], the GTP binding, percent of control is 65.7%. Also, the GTP binding signal, raw median fluorescence (lower = inhibition) (MCF (arbitrary fluorescence units)) in assay [5] came out at 212.

The record behind these values is PubChem BioAssay.
